Data from the supplement of paper PMC13380429.

Tested on: Vero E6 infected with SARS-CoV-2
Assay: inhibition of SARS-CoV-2 cytopathic effect; higher = more antiviral protection, active = above 15
Conditions: 48 h

Measured: inhibition of SARS-CoV-2 cytopathic effect

O=c1[nH]c2ccccc2n1CCCN1CCC(n2c(=O)[nH]c3cc(Cl)ccc32)CC1 [domperidone]
inactive: 1 nM 0.36% | 8.33 nM -0.12% | 100 nM 1.41% | 833.33 nM 2.23% | 10000 nM -3.31%

CSCC[C@H](NC(=O)[C@H](Cc1ccccc1)NC(=O)CNC(=O)CNC(=O)[C@@H](N)Cc1ccc(O)cc1)C(=O)O [metenkephalin]
inactive: 1 nM 0.74% | 8.33 nM -1.23% | 100 nM 1.24% | 833.33 nM -4.78% | 10000 nM -5.57%

N=C(N)N [guanidine]
inactive: 1 nM -0.16% | 8.33 nM 0.17% | 100 nM -2.15% | 833.33 nM -3.58% | 10000 nM -6.14%

COC(=O)N/N=C/c1c[n+]([O-])c2ccccc2[n+]1[O-] [carbadox]
inactive: 1 nM -0.14% | 8.33 nM -0.55% | 100 nM 0.99% | 833.33 nM -11.6% | 10000 nM 0.87%

N#C/C(=C\c1cn(-c2ccccc2)c2ccccc12)C(=O)O
inactive: 1 nM -0.26% | 8.33 nM -0.12% | 100 nM -0.58% | 833.33 nM 1.6% | 10000 nM -2.52%

CCCCNc1cc(C(=O)O)cc(S(N)(=O)=O)c1Oc1ccccc1 [bumetanide]
inactive: 1 nM 0.26% | 8.33 nM 2.83% | 100 nM 0.69% | 833.33 nM 1.71% | 10000 nM 1.07%

C[C@]12CC[C@H](O)CC1=CC[C@@H]1[C@@H]2CC[C@]2(C)C(=O)CC[C@@H]12
inactive: 1 nM 1.25% | 8.33 nM 0.45% | 100 nM 0.19% | 833.33 nM 5.63% | 10000 nM 1.12%

COc1cc2c(cc1OC)CN(CCc1ccc(NC(=O)c3cccc4c(=O)c5cccc(OC)c5[nH]c34)cc1)CC2 [elacridar]
inactive: 1 nM 14.2% | 8.33 nM 2.41% | 100 nM 0.67% | 833.33 nM -0.09% | 10000 nM -4.73%

Cc1cc(OCCN2CCOCC2)nn1-c1ccc2ccccc2c1
inactive: 1 nM -2.51% | 8.33 nM -1.6% | 100 nM -2.06% | 833.33 nM 0.03% | 10000 nM 1.91%

Cn1c(=O)c2c(ncn2CC2OCCO2)n(C)c1=O [doxofylline]
inactive: 1 nM -0.49% | 8.33 nM -2.41% | 100 nM -0.01% | 833.33 nM -1.59% | 10000 nM -0.77%

Cn1c(NC[C@@H](N)Cc2ccccc2)nc(-c2ccncc2)c(-c2ccc3ccccc3c2)c1=O
inactive: 1 nM -0.22% | 8.33 nM 0.05% | 100 nM -0.08% | 833.33 nM 2.09%
active: 10000 nM 32.9%

C[C@@H](Oc1ccc2[nH]nc(/C=C/c3cnn(CCO)c3)c2c1)c1c(Cl)cncc1Cl
inactive: 1 nM -0.14% | 8.33 nM -0.97% | 100 nM -1.04% | 833.33 nM -13.8% | 10000 nM -14.7%

CN1C(CCl)Nc2cc(Cl)c(S(N)(=O)=O)cc2S1(=O)=O (stereo not given) [methyclothiazide]
inactive: 1 nM -0.11% | 8.33 nM 0.15% | 100 nM 1.53% | 833.33 nM 1% | 10000 nM 2.28%

CN(C)CCOC(=O)COc1ccc(Cl)cc1 [meclofenoxate]
inactive: 1 nM 2.47% | 8.33 nM 0.23% | 100 nM 1.17% | 833.33 nM 1.28% | 10000 nM 1.66%

CCc1ccc(C(=O)C(C)CN2CCCCC2)cc1 (stereo not given) [eperisone]
inactive: 1 nM 0.14% | 8.33 nM 2.24% | 100 nM 3.36% | 833.33 nM 4.7% | 10000 nM 2.77%

CN1CCC(=C2c3ccccc3CCc3sccc32)CC1 [pizotifen]
inactive: 1 nM 2.55% | 8.33 nM -0.27% | 100 nM 0.72% | 833.33 nM 1.5% | 10000 nM -3.38%

Cc1ccccc1NC(=O)Nc1ccc(CC(=O)N(C)[C@@H](CC(C)C)C(=O)NCC[C@H](NC(=O)[C@@H]2CCCN2S(=O)(=O)c2cc(Cl)cc(Cl)c2)C(=O)O)cc1
inactive: 1 nM -1.88% | 8.33 nM 0.66% | 100 nM -0.65% | 833.33 nM 0.17% | 10000 nM -3.63%

CC[C@H]1OC(=O)C[C@@H](O)[C@H](C)[C@@H](O[C@@H]2O[C@H](C)[C@@H](O[C@H]3C[C@@](C)(O)[C@@H](O)[C@H](C)O3)[C@H](N(C)C)[C@H]2O)[C@@H](CC=O)C[C@@H](C)C(=O)/C=C/C(C)=C/[C@@H]1CO[C@@H]1O[C@H](C)[C@@H](O)[C@@H](OC)[C@H]1OC
inactive: 1 nM -4.49% | 8.33 nM -1.15% | 100 nM -2.1% | 833.33 nM -0.46% | 10000 nM 4.02%

CCCCOc1ccc(C(=O)CCN2CCCCC2)cc1 [dyclonine]
inactive: 1 nM 2.76% | 8.33 nM 3.66% | 100 nM 3.14% | 833.33 nM 3.62% | 10000 nM -0.75%

Cn1c(=O)c2c(ncn2C)n(C)c1=O [caffeine]
inactive: 1 nM -0.58% | 8.33 nM 1.54% | 100 nM -0.63% | 833.33 nM 2.87% | 10000 nM 3.35%

Cc1nn(-c2ccccc2)c(C)c1/C=N/N1CCN(Cc2ccccc2)CC1
inactive: 1 nM -4.74% | 8.33 nM 0.23% | 100 nM -0.84% | 833.33 nM -0.98% | 10000 nM -0.87%

CCOCc1nc2c(N)nc3ccccc3c2n1CC(C)(C)O [resiquimod]
inactive: 1 nM 2.06% | 8.33 nM 3.82% | 100 nM 1.55% | 833.33 nM 1.03% | 10000 nM -1.23%

CN1C(=O)CCS(=O)(=O)C1c1ccc(Cl)cc1 (stereo not given) [chlormezanone]
inactive: 1 nM -2.2% | 8.33 nM -0.15% | 100 nM 0.74% | 833.33 nM 0.68% | 10000 nM 1.19%

Cc1ccc(C)c([C@H](O)CNC(C)C)c1 [benzenemethanol,-2,5-dimethyl-[[(1-methylethyl)amino]methyl]]
inactive: 1 nM -1.13% | 8.33 nM 2.02% | 100 nM 0.03% | 833.33 nM 0.15% | 10000 nM 1.34%

O=S(=O)(O)CCSSCCS(=O)(=O)O [dimesna]
inactive: 1 nM -0.79% | 8.33 nM 0.36% | 100 nM 0.65% | 833.33 nM -1.27% | 10000 nM -1.4%

Fc1ccc(-c2c3cccc(C(F)(F)F)c3nn2Cc2ccc(F)cc2Cl)cc1
inactive: 1 nM -0.96% | 8.33 nM -3.42% | 100 nM 2.69% | 833.33 nM -1.23% | 10000 nM 2.25%

Cc1ccccc1N1CCN(S(=O)(=O)C[C@]23CC[C@H](C[C@@H]2NC(=O)[C@@H](N)CCS(C)(=O)=O)C3(C)C)CC1
inactive: 1 nM 0.06% | 8.33 nM 2.09% | 100 nM 2.92% | 833.33 nM 1.11% | 10000 nM 0.11%

Cn1nnnc1SCC1=C(C(=O)O)N2C(=O)[C@@H](NC(=O)[C@H](OC=O)c3ccccc3)[C@H]2SC1 [cefamandole-nafate]
inactive: 1 nM -1.93% | 8.33 nM -0.03% | 100 nM -2.69% | 833.33 nM -3.24% | 10000 nM -0.65%

COc1ccc(N(C)c2nc(C)nc3ccccc23)cc1 [verubulin]
inactive: 1 nM 0.84% | 8.33 nM 2.34% | 100 nM -2.32% | 833.33 nM 2.89% | 10000 nM 2.5%

CC(O)(P(=O)(O)O)P(=O)(O)O [etidronic-acid]
inactive: 1 nM 0.67% | 8.33 nM -1.84% | 100 nM -1.2% | 833.33 nM 0.77% | 10000 nM 0.13%

CCC1(CC)C(=O)C=CNC1=O [pyrithyldione]
inactive: 1 nM 1.54% | 8.33 nM 0.58% | 100 nM -3.23% | 833.33 nM -6.45% | 10000 nM -4.46%

CNC[C@H](O)c1cccc(O)c1 [phenylephrine]
inactive: 1 nM 0.59% | 8.33 nM 1.75% | 100 nM -0.82% | 833.33 nM 0.14% | 10000 nM -0.09%

Cc1ccc(S(=O)(=O)/C=C/C#N)cc1
inactive: 1 nM 0.18% | 8.33 nM -2.24% | 100 nM 0.01% | 833.33 nM 4.59%
active: 10000 nM 18.8%

CCSc1ccc2c(c1)N(CCCN1CCN(C)CC1)c1ccccc1S2 [thiethylperazine]
active: 10000 nM 22.5%
inactive: 1 nM -3.78% | 8.33 nM -1.48% | 100 nM -1.97% | 833.33 nM -4.23%

CN1CCC(Nc2ncc3ncnc(Nc4ccc(F)c(Cl)c4)c3n2)CC1
inactive: 1 nM 0.68% | 8.33 nM 1.23% | 100 nM -4.55% | 833.33 nM -7.55% | 10000 nM -2.79%

O=C(O)C(F)(F)C(F)(F)C(F)(F)C(F)(F)C(F)(F)C(F)(F)C(F)(F)F [ammonium-perfluorocaprylate]
inactive: 1 nM 2.29% | 8.33 nM -0.68% | 100 nM 0.56% | 833.33 nM -0.2% | 10000 nM -2.3%

Nc1ccncc1 [dalfampridine]
inactive: 1 nM 0.53% | 8.33 nM 0.41% | 100 nM 1.64% | 833.33 nM 2.49% | 10000 nM 1.18%

C[C@H](NC[C@H](O)CP(=O)(O)CC1CCCCC1)c1ccc(Cl)c(Cl)c1
inactive: 1 nM 0.9% | 8.33 nM -0.56% | 100 nM -1.52% | 833.33 nM 0.84% | 10000 nM 0.91%

CCC(=O)O[C@H]1[C@H](O[C@@H]2[C@@H](C)[C@H](O[C@H]3C[C@@](C)(OC)[C@@H](O)[C@H](C)O3)[C@@H](C)C(=O)O[C@H](CC)[C@@](C)(O)[C@H](O)[C@@H](C)C(=O)[C@H](C)C[C@@]2(C)O)O[C@H](C)C[C@@H]1N(C)C [erythromycin-estolate]
inactive: 1 nM -0.2% | 8.33 nM 1.07% | 100 nM 2.51% | 833.33 nM 2.85% | 10000 nM -0.99%
